# Data taken from the supplement of paper PMC4237247.
# Tested on: HeLa
# Experiment: percent cells in G2/M phase; higher = more G2/M arrest
# Conditions: 10 µM; 20 h; hit class: G2/M-phase inhibitor
# Procedure: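 HTS of 79,827 drug-like compounds at 10 uM. HeLa cells in 384-well plates were treated for 20 h, fixed, stained with Vybrant DyeCycle Green and scanned on an Acumen eX3 cytometer to give per-well cell cycle profiles. Only G2/M hits (>=67% G2/M) are listed.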
row,SMILES,percent cells in G2/M phase [%]
1,COC(=O)Nc1nc2cc(C(=O)c3ccccc3)ccc2[nH]1 [Mebendazole],76.8
2,COc1ccccc1NC1=CC(=O)CC(c2ccccc2)C1 (centres undefined),70.1
3,COC(=O)Nc1nc2ccc(SC(C)C)cc2[nH]1 [Methiazole],72.9
4,COc1cc(NS(=O)(=O)c2ccc(NC(C)=O)cc2)c(OC)cc1Cl,71
5,O=C(CSc1nc2ccc([N+](=O)[O-])cc2s1)c1ccc(Cl)cc1,69.3
6,COC(=O)Nc1nc2cc(Sc3ccccc3)ccc2[nH]1 [Fenbendazole],66.2
7,CCN(CC)CCN1C(=O)C(=O)C(=C(O)c2ccccc2)C1c1ccccc1F (centres undefined),68.3
8,CC(=O)Nc1ccc(Nc2nc(-c3c(C)nc4ccccn34)cs2)cc1,78
9,O=c1[nH]c(/C=C/c2ccccc2)nc2ccccc12,69.3
10,CC(=O)O[C@H]1C(=O)[C@@]2(C)[C@H]([C@H](OC(=O)c3ccccc3)[C@]3(O)C[C@H](OC(=O)[C@H](O)[C@@H](NC(=O)c4ccccc4)c4ccccc4)C(C)=C1C3(C)C)[C@]1(OC(C)=O)CO[C@@H]1C[C@@H]2O [Paclitaxel],75.7
11,O=C(O)c1ccccc1SC1CC(=O)N(c2ccc(Br)cc2)C1=O (centres undefined),75.3
12,COc1cc(-c2onc3ccc(Cl)cc23)cc(OC)c1OC,78.1
13,COc1ccc(/C=C/c2ccc3cccc(O)c3n2)cc1C,71.7
14,O=c1[nH]c(/C=C/c2ccccc2F)nc2ccccc12,76.3
